Test [1] can be described thus: inhibitors of TNFa-induced NFkB p65 translocation, primary screen, imaging, HUVEC, MLSMR starter and 10KST1 sets (AID 438;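 active means inhibition above 20% together with a positive visual image hit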;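 further: compound added about 3h40 before a 20 min TNFalpha stimulation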;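 on inhibition: signal is the nuclear over cytoplasmic p65 intensity ratio per well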). To be noted: HUVEC TNFa-induced p65 nuclear translocation; cell count: measured here: nuclei count (cytotoxicity indicator), at 2.08 µM; inhibition: at 2 µM, stronger effect = higher value, 0% TNFa-plus-vehicle, 100% no-TNFa wells.
Test [2] can be described thus: inhibitors of mutant huntingtin aggregation, primary screen, imaging, exon1htt(103Q)mCFP cells, high-content imaging (AID 483;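 active means visual image review flags a hit and inhibition of aggregation exceeds 20%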;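 further: compound exposure lasted 3 days before fixation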;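 on nuclei count: percent of the per-plate median nuclei count of sample wells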). The note with it: exon1htt(103Q)mCFP cell line, aggregate imaging, at 2 µM; inhibition of aggregation: stronger effect = higher value; nuclei count: measured here: cell count, toxicity.
Test [3] in a line: inhibitors of E-selectin induction by TNFa, primary screen, imaging, HUVEC, immunofluorescence, MLSMR starter and 10KST1 sets (AID 487;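 active means visually confirmed hit in the image check and inhibition above 20%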;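 on inhibition: signal is fraction of cell area covered by stained E-selectin grains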;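 on nuclei count: 100% = median nuclei count of all wells on the same plate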). To be noted: HUVEC TNFalpha-induced E-selectin immunofluorescence imaging, at 2 µM; inhibition: stronger effect = higher value; nuclei count: measured here: cell number, toxicity.
Test [4] concerns the target Voltage-gated potassium channel subunit beta-2 (Rattus norvegicus) (UniProt P62483). Description: KvBeta enzyme negative modulators, primary screen, biochemical, NADPH fluorescence (AID 622;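 active means fluorescence slope higher than the sample average by over 3 SD, cut at about -0.22 in these data, passing the limit was not always enough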;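 further: slope of raw intensity against log time taken from 70 to 1610 s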). To be noted: recombinant KvBeta, 4-cyanobenzaldehyde reduction, at 10 µM, stronger effect = higher value.
Test [5] has the same target. Description: KvBeta positive modulators, primary screen, biochemical, NADPH fluorescence (AID 623;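 active means NADPH fluorescence slope more negative than the mean of all samples by about 3 SD, 99.7% confidence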;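 further: fluorescence intensity change per second fitted from 20 to 320 s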). The note with it: Recombinant KvBeta, NADPH fluorescence decrease slope, 10 min; at 10 µM; stronger effect = lower value.
Test [6] deals with Alpha-2C adrenergic receptor (Homo sapiens) (UniProt P18825). Description: modulators of alpha2C/GIRK thallium flux, primary screen, cell-based, HEK293 alpha2C/GIRK1/2 (AID 624).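 Further: slope of fluorescence ratio to pre-addition baseline per second over 15 to 24 s.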 To be noted: thallium flux BTC fluorescence, at 10 µM, actives lie on both sides.
The nature of test [7]: inhibitors of Sendai virus-induced IRF3 signaling, primary screen, TLR/RLR signaling modifier project, cell-based, Sendai virus stimulus, luciferase, 10K MLSCN set (AID 602276;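 active means inhibition at or above 50% at 10 µM; inactive means inhibition below 50%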;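 further: firefly luciferase from ISG56 promoter only with Renilla not read in this screen; 0% = Sendai virus plus DMSO and 100% = medium plus DMSO without virus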). To be noted: HEK293 RL24 IRF3 luciferase reporter, at 10 µM, stronger effect = higher value. A general note: Reporter assays use an easily measured gene product as a stand-in for the process of interest.
Test [8] is described as follows: inhibitors of poly I:C-induced TLR3 signaling, primary screen, cell-based, poly I:C stimulus, luciferase, 10K MLSCN set (AID 602277;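 active means inhibition of the reporter signal at or above 50%; inactive means inhibition below 50%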). To be noted: HEK293-TLR3 RL24 IRF3 luciferase reporter, at 10 µM, stronger effect = higher value.

Active and inactive are the calls of the source.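 How the source made its calls, unless noted: active means fluorescence slope after compound addition differing from the mean of all screened samples at 99.7% confidence, in either direction; inactive means the rest.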

Chain of Voltage-gated potassium channel subunit beta-2 (Rattus norvegicus) (P62483 whole entry, looked up): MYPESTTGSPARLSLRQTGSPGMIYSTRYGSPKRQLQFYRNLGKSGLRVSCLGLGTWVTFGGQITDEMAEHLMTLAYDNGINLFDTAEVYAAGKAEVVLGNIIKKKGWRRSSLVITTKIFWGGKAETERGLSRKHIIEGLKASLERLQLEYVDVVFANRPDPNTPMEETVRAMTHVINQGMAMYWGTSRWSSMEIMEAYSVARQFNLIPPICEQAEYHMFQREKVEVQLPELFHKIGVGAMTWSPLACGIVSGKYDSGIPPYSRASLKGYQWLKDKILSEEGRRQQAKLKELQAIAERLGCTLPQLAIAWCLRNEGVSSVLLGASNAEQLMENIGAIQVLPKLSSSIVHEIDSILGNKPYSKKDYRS
Chain of Alpha-2C adrenergic receptor (Homo sapiens) (P18825 whole entry, looked up): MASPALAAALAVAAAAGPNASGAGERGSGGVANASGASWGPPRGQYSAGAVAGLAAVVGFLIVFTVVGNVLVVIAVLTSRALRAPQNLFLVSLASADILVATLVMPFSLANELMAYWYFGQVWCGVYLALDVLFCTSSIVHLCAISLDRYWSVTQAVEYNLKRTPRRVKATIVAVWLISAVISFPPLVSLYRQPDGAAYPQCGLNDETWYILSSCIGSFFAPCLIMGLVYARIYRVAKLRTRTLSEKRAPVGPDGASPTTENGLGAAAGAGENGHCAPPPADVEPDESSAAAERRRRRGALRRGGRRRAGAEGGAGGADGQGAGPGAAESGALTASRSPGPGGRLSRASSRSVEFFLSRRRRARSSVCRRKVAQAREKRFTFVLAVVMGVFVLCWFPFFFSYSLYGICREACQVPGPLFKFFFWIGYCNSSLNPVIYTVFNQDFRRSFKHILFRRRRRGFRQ

One may read the inhibition as the drop in the measured response relative to a control, in per cent. `COC(=O)Cn1c(CCS(=O)(=O)c2ccc(C)cc2)nc2ccccc21`: in test [1], the cell count came out at 503. For the same molecule, the inhibition is -41.8% (inactive) in test [1], -69.5% (inactive) in test [3], 17.1% (inactive) in test [7] and 28.4% (inactive) in test [8]. Moreover, in test [2], the inhibition of aggregation is 6.7% (inactive). Besides, the nuclei count was 57.3% in test [2] and 105% in test [3]. Also, the fluorescence slope in test [4] is -0.498 (inactive). Also, in test [5], the NADPH fluorescence slope was -2.9e-05 (inactive). Further, the slope in test [6] is 0.00565 (inactive).
On to `O=C(CN1C(=O)COCC1=O)N1CCOCC1`, for which, in test [1], the cell count amounted to 377. In addition, the inhibition in test [1] is -7% (inactive); in test [3], -35.1% (inactive); in test [7] it was 9.66% (inactive); in test [8], 23.7% (inactive). In addition, the inhibition of aggregation in test [2] is 11.7% (inactive). Also, the nuclei count in test [2] came to 108%; in test [3], 112%. In addition, in test [4], the fluorescence slope was -0.422 (inactive). The NADPH fluorescence slope in test [5] was -0.00011 (inactive). In test [6], the slope was 0.00596 (inactive).
`NC(=O)CSCc1ccc(Br)cc1`: the cell count in test [1] amounted to 313. Further, the inhibition in test [1] was 8.3% (inactive); in test [3] it was -103% (inactive); in test [7] it was 11.5% (inactive); in test [8] it was 13.5% (inactive). The inhibition of aggregation in test [2] was 12.7% (inactive). For the same molecule, the nuclei count turned out to be 91.7% in test [2] and 105% in test [3]. Besides, in test [4], the fluorescence slope is -0.579 (inactive). Besides, the NADPH fluorescence slope in test [5] was -5e-05 (inactive). The slope in test [6] is 0.00494 (inactive).
Take `CCC(C(=O)Nc1ncccn1)(C(F)(F)F)C(F)(F)F`: in test [1], the cell count came to 218. Also, the inhibition is 2% (inactive) in test [1], -2.6% (inactive) in test [3], -24.5% (inactive) in test [7] and -0.327% (inactive) in test [8]. Further, in test [2], the inhibition of aggregation is 25.4% (inactive). The nuclei count in test [2] was determined as 93.4%; in test [3] it was 110%. The fluorescence slope in test [4] was -0.499 (inactive). Moreover, the NADPH fluorescence slope in test [5] is 5.3e-05 (inactive). Besides, in test [6], the slope was 0.00586 (inactive).
As for `O=C(CSc1ncn[nH]1)c1ccco1`, the cell count in test [1] was 746. Moreover, the inhibition in test [1] was -13.5% (inactive); in test [3], 13.2% (inactive); in test [7], 18.7% (inactive); in test [8], 26.5% (inactive). Further, the inhibition of aggregation in test [2] was -3.4% (inactive). In addition, the results for the nuclei count in test [2] and in test [3] were 112% and 119%, respectively. Also, the fluorescence slope in test [4] is -0.453 (inactive). Moreover, the NADPH fluorescence slope in test [5] was -9.5e-06 (inactive). The slope in test [6] is 0.00556 (inactive).
Regarding `CCOc1ccc(Cn2nnc(C(=O)Nc3ccc(OC)cc3OC)c2N)cc1`, the cell count in test [1] was 720. Besides, the inhibition was -6.1% (inactive) in test [1], -9.7% (inactive) in test [3], -5.26% (inactive) in test [7] and -8.45% (inactive) in test [8]. Further, the inhibition of aggregation in test [2] is 7.2% (inactive). Besides, the values for the nuclei count in test [2] and in test [3] were 108% and 106%, respectively. Moreover, the fluorescence slope in test [4] is -0.49 (inactive). The NADPH fluorescence slope in test [5] was -3.6e-05 (inactive). In addition, the slope in test [6] is 0.00559 (inactive).
On to `CCC(C)OC(=O)c1[nH]c2c(c1C)C(=O)CC(c1ccc(N(C)C)cc1)C2` (centres undefined), for which the cell count in test [1] was 717. In addition, the inhibition in test [1] was -3.2% (inactive); in test [3], -31.4% (inactive); in test [7], -57.4% (inactive); in test [8], -143% (inactive). Also, in test [2], the inhibition of aggregation is -40.7% (inactive). Also, the nuclei count in test [2] stood at 108%; in test [3], 125%. Moreover, the fluorescence slope in test [4] was -0.506 (inactive). The NADPH fluorescence slope in test [5] is -3.4e-06 (inactive). For the same molecule, the slope in test [6] is 0.00616 (inactive).
Consider `CC(C)N(O)C(=O)NC(C)(C)C`, for which, in test [1], the cell count turned out to be 496. For the same molecule, the inhibition in test [1] is 9.4% (inactive); in test [3], 42.3% (inactive); in test [7], 17.4% (inactive); in test [8], 15% (inactive). For the same molecule, the inhibition of aggregation in test [2] is -1.8% (inactive). The nuclei count in test [2] was determined as 106%; in test [3] it was 103%. Moreover, the fluorescence slope in test [4] is -0.494 (inactive). For the same molecule, the NADPH fluorescence slope in test [5] was -2.2e-05 (inactive). For the same molecule, in test [6], the slope was 0.00463 (inactive).
With `O=C(CSc1nnnn1C1CCCC1)Nc1cccc(NC(=O)c2ccco2)c1`, the cell count in test [1] came out at 747. The inhibition in test [1] is -15.8% (inactive); in test [3], -76.4% (inactive); in test [7], 5.72% (inactive); in test [8], 9.32% (inactive). In test [2], the inhibition of aggregation was 21.9% (inactive). In addition, the nuclei count in test [2] is 56.9%; in test [3], 132%. For the same molecule, in test [4], the fluorescence slope was -0.329 (inactive). Moreover, the NADPH fluorescence slope in test [5] was 2.2e-05 (inactive). Further, the slope in test [6] is 0.00506 (inactive).
`COc1cccc(NC(=O)CSc2nnc(Cc3cccn3C)n2-c2ccc(F)cc2)c1`: in test [1], the cell count turned out to be 567. For the same molecule, the inhibition in test [1] is -3.3% (inactive); in test [3], 26.6% (inactive); in test [7], -1.59% (inactive); in test [8], 15.6% (inactive). Further, the inhibition of aggregation in test [2] was 38.3% (inactive). Further, the nuclei count was determined as 85.3% in test [2] and 110% in test [3]. In addition, the fluorescence slope in test [4] is -0.594 (inactive). For the same molecule, the NADPH fluorescence slope in test [5] is -2.4e-05 (inactive). Besides, the slope in test [6] was 0.00609 (inactive).
Regarding `CC1Cc2nc(SCC(=O)N3CCCc4ccccc43)n(C)c(=O)c2S1` (centres undefined), the cell count in test [1] is 647. Besides, the inhibition in test [1] is 0.5% (inactive); in test [3], 5.3% (inactive); in test [7] it was 6% (inactive); in test [8] it was 20.4% (inactive). Also, the inhibition of aggregation in test [2] is -0.9% (inactive). For the same molecule, the nuclei count was 46.7% in test [2] and 118% in test [3]. Moreover, in test [4], the fluorescence slope was -0.543 (inactive). The NADPH fluorescence slope in test [5] is -1.5e-05 (inactive). The slope in test [6] was 0.00618 (inactive).
As for `COc1ccc(C2(C(=O)Nc3c(C)n(C)n(-c4ccccc4)c3=O)CCCC2)cc1OC`, the cell count in test [1] was 712. For the same molecule, the inhibition was 1.6% (inactive) in test [1], -52.3% (inactive) in test [3], 13.1% (inactive) in test [7] and 14.9% (inactive) in test [8]. For the same molecule, the inhibition of aggregation in test [2] is -9.8% (inactive). In addition, the nuclei count was 76.1% in test [2] and 104% in test [3]. Moreover, the fluorescence slope in test [4] was -0.427 (inactive). In test [5], the NADPH fluorescence slope was 2.3e-05 (inactive). For the same molecule, in test [6], the slope was 0.00772 (inactive).
On to `CCc1c(C(=O)Nc2cc(C)ccc2OC)[nH]c(C)c1C(C)=O`, for which, in test [1], the cell count came out at 313. Also, the inhibition in test [1] is -1.7% (inactive); in test [3] it was 2.7% (inactive); in test [7], 23.1% (inactive); in test [8], 27.6% (inactive). Further, the inhibition of aggregation in test [2] is -4.5% (inactive). Further, the figures for the nuclei count in test [2] and in test [3] were 65.3% and 76.2%, respectively. The fluorescence slope in test [4] was -0.424 (inactive). For the same molecule, the NADPH fluorescence slope in test [5] is 1.1e-05 (inactive). Further, the slope in test [6] is 0.00495 (inactive).
`COc1ccccc1N1CCN(S(=O)(=O)CC23CCC(CC2=O)C3(C)C)CC1` (centres undefined): in test [1], the cell count stood at 522. The inhibition in test [1] was -8.1% (inactive); in test [3], -64.4% (inactive); in test [7], 9.34% (inactive); in test [8] it was 25.6% (inactive). For the same molecule, in test [2], the inhibition of aggregation is 20.7% (inactive). Moreover, the nuclei count in test [2] was determined as 103%; in test [3], 157%. Also, the fluorescence slope in test [4] is -0.452 (inactive). For the same molecule, the NADPH fluorescence slope in test [5] is -3.6e-05 (inactive). The slope in test [6] was 0.00394 (inactive).
